48 compounds from article PMC4336329 (PLoS ONE, 2015) can be followed below.

Screen size: about 310,000 compounds; about 14,000 (4.5%) showed an effect of 50% or more. The effect is printed as a negative number. The sample as a whole holds a higher share of strong results than the screen did.
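Further: peak tail current of the secondary pulse compared with the same well before compound.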

The target in this assay is human ether-à-go-go-related gene (hERG) potassium channel (human, UniProt Q12809). In words: primary screen, population patch clamp on CHO cells stably expressing hERG; higher = less effect of the substance.
Sequence of human ether-à-go-go-related gene (hERG) potassium channel (Q12809 whole entry, looked up): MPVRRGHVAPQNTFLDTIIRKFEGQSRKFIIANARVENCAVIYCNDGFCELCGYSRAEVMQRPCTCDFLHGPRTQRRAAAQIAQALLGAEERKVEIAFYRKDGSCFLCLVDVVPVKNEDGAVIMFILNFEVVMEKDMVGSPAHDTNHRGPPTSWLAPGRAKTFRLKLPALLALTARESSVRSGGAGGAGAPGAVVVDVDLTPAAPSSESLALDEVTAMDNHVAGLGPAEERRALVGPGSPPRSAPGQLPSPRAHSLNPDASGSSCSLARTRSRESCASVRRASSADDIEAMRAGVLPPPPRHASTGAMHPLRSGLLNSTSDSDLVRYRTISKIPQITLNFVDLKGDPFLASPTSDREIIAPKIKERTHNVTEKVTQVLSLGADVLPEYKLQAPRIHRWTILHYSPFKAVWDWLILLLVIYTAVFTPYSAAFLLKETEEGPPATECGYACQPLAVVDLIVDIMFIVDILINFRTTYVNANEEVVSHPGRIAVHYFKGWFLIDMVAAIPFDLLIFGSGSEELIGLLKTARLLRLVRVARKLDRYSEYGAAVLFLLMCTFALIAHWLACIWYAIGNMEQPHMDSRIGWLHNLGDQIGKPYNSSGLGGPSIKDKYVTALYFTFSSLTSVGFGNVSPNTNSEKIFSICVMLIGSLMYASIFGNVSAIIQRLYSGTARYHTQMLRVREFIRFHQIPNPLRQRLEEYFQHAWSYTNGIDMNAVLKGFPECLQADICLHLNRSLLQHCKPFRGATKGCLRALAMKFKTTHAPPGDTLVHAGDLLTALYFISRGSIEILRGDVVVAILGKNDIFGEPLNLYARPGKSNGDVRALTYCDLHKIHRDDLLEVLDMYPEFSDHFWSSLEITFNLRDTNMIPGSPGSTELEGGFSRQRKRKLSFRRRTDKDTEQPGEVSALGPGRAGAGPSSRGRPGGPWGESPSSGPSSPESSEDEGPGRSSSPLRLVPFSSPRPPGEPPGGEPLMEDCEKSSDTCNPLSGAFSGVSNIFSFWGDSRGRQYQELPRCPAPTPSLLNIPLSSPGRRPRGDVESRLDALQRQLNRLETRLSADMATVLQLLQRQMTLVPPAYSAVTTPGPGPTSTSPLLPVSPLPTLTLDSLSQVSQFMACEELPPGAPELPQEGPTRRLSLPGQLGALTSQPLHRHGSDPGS
`CCOc1ccc(C(=O)NCC(=O)N2CCc3ccccc3C2)cc1OCC`: the “hERG current change (%, negative = inhibition) at 10uM” value was 4.5%. Then `O=C(N/N=C/c1cccnc1)c1ccc(NC(=O)c2cccc(Cl)c2)cc1`, with 15.3%; and `Cc1ccc(S(=O)(=O)NNC(=O)c2ccoc2C)cc1`, with -70.6%; and `O=C(O)C(=O)O.OC(COCc1cccs1)CN1CCN(c2cccc(Cl)c2)CC1` (stereo not drawn), with -63.8%. Then `COc1ccc(CCNC(=O)/C=C\c2ccccc2)cc1OC`, with -7.74%.

In the case of `CCOC(=O)c1ccc(S(=O)(=O)N2CCN(CC(O)COc3ccc(C#N)cc3)CC2)cc1.O=C(O)C(=O)O` (stereo not drawn), the “hERG current change (%, negative = inhibition) at 10uM” value is given as -63.2%.

On to `Cc1ccccc1CN1CCC(n2nccc2NC(=O)c2ccc3c(c2)OCO3)CC1`, for which the “hERG current change (%, negative = inhibition) at 10uM” value was -9.06%. Consider `Cc1ccccc1CC1(CO)CCCN(Cc2cn[nH]c2-c2ccccc2)C1` (stereo not drawn), for which the “hERG current change (%, negative = inhibition) at 10uM” value worked out at -23.9%. The same measure for `CCOC(=O)c1cnn(-c2ccccc2)c1NC(=O)CN1CCOCC1`: 16.1%; for `CCOC(=O)Nc1cccc(NC(=O)c2ccccc2F)c1`: 7.84%; for `CN(C(=O)/C=C/c1ccc(F)cc1)C1CCCCC1`: -22.6%. Turning to `CCCCc1cc(=O)oc2cc(C)cc(OCC(=O)NCc3ccccn3)c12`, the “hERG current change (%, negative = inhibition) at 10uM” value was -56.4%. With `Cn1ncc([N+](=O)[O-])c1C(=O)Nc1nc2ccccc2n1CCN1CCCCC1`, the “hERG current change (%, negative = inhibition) at 10uM” value is reported as -25.1%.

Turning to `COCCCNc1cc(C)nc2ccccc12.Cl`, the “hERG current change (%, negative = inhibition) at 10uM” value amounted to -40.3%.

For the compound `O=S(=O)(c1ccc(Cl)s1)N1CCc2ccccc2C1`, the “hERG current change (%, negative = inhibition) at 10uM” value was 7.13%.

With `CCc1ccc2c(c1)C(c1ccc([N+](=O)[O-])cc1)=NNC(c1ccc(F)cc1)=N2`, the “hERG current change (%, negative = inhibition) at 10uM” value is given as -7.54%.

For the compound `O=C(C1=C[C@@H](c2coc3ccccc3c2=O)C[C@@H](OCCCCO)O1)N1CCN(Cc2ccccc2)CC1`, the “hERG current change (%, negative = inhibition) at 10uM” value is given as -57.9%. `COc1nnc(-c2ccc(C)c(S(=O)(=O)N(C)C)c2)c2ccccc12`: the “hERG current change (%, negative = inhibition) at 10uM” value is on record as -77.6%. Turning to `COc1ccc(O)c(CN2CCCC(N3CCc4ccccc4C3)C2)c1` (stereo not drawn), the “hERG current change (%, negative = inhibition) at 10uM” value is -46.6%.

For `CCc1n[nH]c(=S)n1N=C1CCC(C)CC1` (stereo not drawn), the “hERG current change (%, negative = inhibition) at 10uM” value is on record as 19.1%. As for `CCc1ccc(Nc2n[n+](-c3ccccc3)c(/C=C/c3ccccc3)s2)cc1.[Cl-]`, the “hERG current change (%, negative = inhibition) at 10uM” value is listed as -69%.

Consider `O=C(CSc1nnc(COc2ccc(Cl)cc2)n1Cc1ccco1)c1ccccc1F`, for which the “hERG current change (%, negative = inhibition) at 10uM” value is 13.1%.

On to `Cc1noc(C)c1COC(=O)Cc1ccc(Cl)cc1`, for which the “hERG current change (%, negative = inhibition) at 10uM” value was -5.13%. Consider `O=C(N/C(=C\c1ccc(F)cc1)C(=O)N1CCCCCC1)c1ccccc1`, for which the “hERG current change (%, negative = inhibition) at 10uM” value stood at -11.6%. Turning to `CCOc1ccccc1N(CC(=O)Nc1ccc(OC)cc1OC)S(=O)(=O)c1ccccc1`, the “hERG current change (%, negative = inhibition) at 10uM” value is reported as 14.6%.

As to `O=C(NN1CCOCC1)c1cc(-c2ccc(Cl)c(Cl)c2)nc2ccccc12`, the “hERG current change (%, negative = inhibition) at 10uM” value came to 10.8%. Consider `COC(=O)c1cn(C(=O)c2ccccc2F)nc1N`, for which the “hERG current change (%, negative = inhibition) at 10uM” value was determined as -5.96%. The same measure for `Cc1ccc(OCc2nnc(SCC(=O)c3ccccc3)n2-c2ccccc2)cc1`: 1.75%; for `Cc1ccccc1/C=C1\SC(=S)N(/N=C/c2cc([N+](=O)[O-])ccc2O)C1=O`: 8.13%. On to `CC(=O)c1cc(F)c(N2CCN(C(=O)COc3ccc(F)cc3)CC2)cc1C`, for which the “hERG current change (%, negative = inhibition) at 10uM” value was -76.3%.

For the compound `COc1cc(C(=O)OCc2ccc([N+](=O)[O-])cc2)cc(OC)c1OC`, the “hERG current change (%, negative = inhibition) at 10uM” value is recorded as 2.74%. Take `CCOC(=O)c1ccc(NC(=S)N(CCCN2CCCC(C)C2)Cc2cccs2)cc1` (stereo not drawn): the “hERG current change (%, negative = inhibition) at 10uM” value was -76.3%. The same measure for `CC(C)(C)CC(=O)NCCc1csc(-c2ccccc2)n1`: -7.63%; for `COc1ccc(C[C@H]2CN3C(=NC[C@H]3C)N2CCNC(=O)c2ccc(C)c(Br)c2)cc1`: -72%; for `Cc1cccc(C(=O)N[C@H](C(=O)Nc2nc3ccccc3[nH]2)C(C)C)c1`: 3.32%. Regarding `CC(=O)NC(NC(C)=O)c1cccc(OCc2ccccc2)c1`, the “hERG current change (%, negative = inhibition) at 10uM” value is on record as 9.33%. On to `O=C(NCCc1ccccc1)c1ccccc1Cl`, for which the “hERG current change (%, negative = inhibition) at 10uM” value turned out to be 3.33%. On to `O=C(NC1CCCC1)c1cc2nc(-c3ccco3)cc(C(F)(F)F)n2n1`, for which the “hERG current change (%, negative = inhibition) at 10uM” value is 20.1%. In the case of `CCOc1ccccc1NC(=O)COC(=O)CSc1ccc(Cl)cc1`, the “hERG current change (%, negative = inhibition) at 10uM” value is on record as 21.2%. `Cc1c(C(=O)N2CCN(c3ccc(F)cc3)CC2)sc2nc(-c3ccccc3)cn12`: the “hERG current change (%, negative = inhibition) at 10uM” value stood at -13.4%. For the compound `C=CCn1cc(C(=O)NCCCOC)c(=O)c2cc(S(=O)(=O)N(CC)CC)ccc21`, the “hERG current change (%, negative = inhibition) at 10uM” value was -30.5%.

For the compound `Cc1noc(C)c1S(=O)(=O)N1CCCC(C(=O)Nc2ccc(Cl)cn2)C1` (stereo not drawn), the “hERG current change (%, negative = inhibition) at 10uM” value is recorded as -26%. For the compound `Cc1ccc(-c2nc(CS(=O)CC(=O)NC3CCCC3)c(C)o2)cc1` (stereo not drawn), the “hERG current change (%, negative = inhibition) at 10uM” value is -13.3%. As for `CCOc1cccc(=[NH+]C2CCCCC2)c2c(C)n(C)c(C)c12.[O-][Cl+3]([O-])([O-])[O-]`, the “hERG current change (%, negative = inhibition) at 10uM” value is given as -70.3%. On to `COc1ccc(-n2cc(-c3ccccc3)c3c(NCCOCCO)ncnc32)cc1`, for which the “hERG current change (%, negative = inhibition) at 10uM” value is given as -42.9%. On to `Cl.OC(CN1C2=NCCCN2c2ccccc21)c1ccc2c(c1)OCO2` (stereo not drawn), for which the “hERG current change (%, negative = inhibition) at 10uM” value is -70.2%.

On to `Cn1c(CCN2CCCCC2)nc2cc(NS(=O)(=O)c3ccc(F)cc3)ccc21`, for which the “hERG current change (%, negative = inhibition) at 10uM” value was -67.6%. As for `Cc1ccc(OCC(=O)Nc2ccc(S(=O)(=O)N3CCCC3)cc2)cc1`, the “hERG current change (%, negative = inhibition) at 10uM” value is listed as 15.5%.
